Results filed as inconclusive are left out. Entries that show only a call come without a potency. A number with no mark means an inactive call. Activity calls are given as the source filed them. Calls come from the whole dose curve; as a rule, active = well fitted inhibition curve with a large enough effect; inconclusive = small, poorly fitted or top-dose-only effect; inactive = flat fitted curve, though single readings scatter.
Potency is the fitted concentration of half-maximal effect.

The nature of the first assay: BET inhibitor-based combinations targeting novel dependencies in MECOM-rearranged (r) AML: AML-191 cell line (AID 2202236; note: nearly all actives have a fitted effect of over 35% in size). Conditions: AML-191 viability, CellTiter-Glo luminescence, 48 h; series mostly up to 46 µM. The gist of the method:
(§1)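 Viability of cells (500 per well) is scored by luminescent CellTiter-Glo at 48 hr post-dosing. Eleven-point titrations are normalized to DMSO and empty controls and reduced to AUC values.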
(In general: In ATP-based viability assays light output follows the ATP content of the culture.)
As for `CCOC(=O)N1c2ccc(C(F)(F)F)cc2[C@@H](N(Cc2cc(C(F)(F)F)cc(C(F)(F)F)c2)C(=O)OC)C[C@H]1CC`, the Potency entry was “inactive”.

Take `CC(=O)Oc1ccccc1C(=O)Nc1ncc([N+](=O)[O-])s1`: the Potency was 20.9 µM (active).

`CC(=O)SCC(Cc1ccccc1)C(=O)NCC(=O)OCc1ccccc1` (stereo unspecified): the Potency result was “inactive”.

With `Cc1ccc(C(C)(O)c2nc3ccccc3s2)c(C)c1` (stereo unspecified), the Potency result is “inactive”.

In the case of `C#Cc1cccc(Nc2ncnc3cc(OCCOC)c(OCCO)cc23)c1`, the Potency is 16.6 µM (active).

Consider `Cc1[nH]nc2ccc(-c3cncc(OC[C@@H](N)Cc4ccccc4)c3)cc12`, for which the Potency was 0.833 µM (active).

Turning to `CCOC(=O)c1ccc(OC(=O)CCCCCN=C(N)N)cc1`, the Potency entry was “inactive”.

In the case of `C[C@]1(c2nc3c(C(N)=O)cccc3[nH]2)CCCN1`, the Potency result is “inactive”.

For the compound `O=C(Cc1cccc(OC(F)(F)F)c1)Nc1ccc(CCCCc2nnc(NC(=O)Cc3ccccn3)s2)nn1`, the Potency was 0.118 µM (active).

For `O=C(Nc1ccccc1Br)N[C@@H]1CCN(c2ccc(C(F)(F)F)cn2)C1`, the Potency entry is “inactive”.

Turning to `C=C1C(=O)OC(CCCCCCCC)C1C(=O)O` (stereo unspecified), the Potency entry is “inactive”.

As to `O=C1CCc2ccc(OCCCCN3CCN(c4cccc(Cl)c4Cl)CC3)cc2N1`, the Potency was 23.5 µM (active).

In the case of `CCCc1nc2c(C)cc(-c3nc4ccccc4n3C)cc2n1Cc1ccc(-c2ccccc2C(=O)O)cc1`, the Potency result was “inactive”.

Consider `COc1cc2c(cc1Cc1cccc(Cl)c1F)c(=O)c(C(=O)O)cn2[C@H](CO)C(C)C`, for which the Potency was 9.34 µM (active).

Regarding `Cn1c(Nc2ccc(C(F)(F)F)cc2)nc2cc(Oc3ccnc(-c4ncc(C(F)(F)F)[nH]4)c3)ccc21`, the Potency was 0.833 µM (active).

As to `O=c1cc(-c2ccccc2)oc2cc(O)c(O)c(O)c12`, the Potency is 18.6 µM (active).

`O=P(O)(O)C(O)(Cn1ccnc1)P(=O)(O)O`: the viability (% of control) was 112% [at 5.12 µM].

For `CC(C)(C)c1cnc(CSc2cnc(NC(=O)C3CCNCC3)s2)o1`, the Potency is 0.742 µM (active).

In the case of `c1cc(-c2sc(-c3ccncc3)c(-c3ccncc3)c2-c2ccncc2)ccn1`, the Potency result was “inactive”.

The next assay in a line: BET inhibitor-based combinations targeting novel dependencies in MECOM-rearranged (r) AML: AML-194 cell line (AID 2202237; note: nearly all actives have a fitted effect of over 40% in size). Particulars: AML-194 (MECOM-r AML) viability, CellTiter-Glo, 48 h; series mostly up to 46 µM. The gist of the method:
as §1
As for `CCOC(=O)N1c2ccc(C(F)(F)F)cc2[C@@H](N(Cc2cc(C(F)(F)F)cc(C(F)(F)F)c2)C(=O)OC)C[C@H]1CC`, the Potency entry is “inactive”.

Take `O=C(O)[C@H](O)[C@@H](O)[C@H](O[C@@H]1O[C@H](CO)[C@H](O)[C@H](O)[C@H]1O)[C@H](O)CO`: the Potency entry is “inactive”.

For `CC(=O)SCC(Cc1ccccc1)C(=O)NCC(=O)OCc1ccccc1` (stereo unspecified), the Potency result was “inactive”.

Turning to `CNC(=O)c1cc(COc2nnc(Nc3ccc(Cl)cc3)c3ccoc23)ccn1`, the Potency result is “inactive”.

For the compound `Cc1ccc(C(C)(O)c2nc3ccccc3s2)c(C)c1` (stereo unspecified), the Potency entry is “inactive”.

Consider `CC1(C)CCC(C)(C)c2cc(NC(=O)c3ccc(C(=O)O)cc3)ccc21`, for which the Potency entry was “inactive”.

For `Cc1[nH]nc2ccc(-c3cncc(OC[C@@H](N)Cc4ccccc4)c3)cc12`, the Potency is 1.18 µM (active).

For the compound `CCOC(=O)c1ccc(OC(=O)CCCCCN=C(N)N)cc1`, the Potency result is “inactive”.

With `C[C@H](NC(=O)[C@@H](O)c1cc(F)cc(F)c1)C(=O)N[C@@H]1C(=O)N(C)c2ccccc2-c2ccccc21`, the Potency result is “inactive”.

In the case of `C[C@]1(c2nc3c(C(N)=O)cccc3[nH]2)CCCN1`, the Potency entry was “inactive”.

Turning to `O=C(Nc1ccccc1Br)N[C@@H]1CCN(c2ccc(C(F)(F)F)cn2)C1`, the Potency entry was “inactive”.

As to `C=C1C(=O)OC(CCCCCCCC)C1C(=O)O` (stereo unspecified), the Potency entry is “inactive”.

For `O=C1CCc2ccc(OCCCCN3CCN(c4cccc(Cl)c4Cl)CC3)cc2N1`, the Potency is 26.3 µM (active).

In the case of `NC(=O)[C@@H](CCC(F)(F)F)N(Cc1ccc(-c2ncon2)cc1F)S(=O)(=O)c1ccc(Cl)cc1`, the Potency result was “inactive”.

For `COc1cc2c(cc1Cc1cccc(Cl)c1F)c(=O)c(C(=O)O)cn2[C@H](CO)C(C)C`, the Potency was 8.33 µM (active).

In the case of `O=P(O)(O)C(O)(Cn1ccnc1)P(=O)(O)O`, the viability (% of control) was 119% [at 5.12 µM].

On to `CC(C)(C)c1cnc(CSc2cnc(NC(=O)C3CCNCC3)s2)o1`, for which the Potency was 0.742 µM (active).

The values are drawn from PubChem BioAssay (NCATS).
